Molecules are shown by their SMILES. Where “and” joins values, the source holds several entries; their conditions need not be identical. Equal entries are not always repeated. Results filed as inconclusive are left out. Calls of active or inactive are those of the source. Unless noted, calls come from the whole dose curve; as a rule, active = well fitted curve in the direction sought with a large enough effect; inconclusive = small, poorly fitted or top-dose-only effect, or another doubt; inactive = no such curve, though single readings can be large; an effect the other way counts as inactive or inconclusive.

Test [1] deals with Hexokinase-4 (Homo sapiens) + Glucokinase regulatory protein (Homo sapiens) (UniProt P35557+Q14397). Put plainly: qHTS assay for inhibitors of recombinant human GCK-GKRP interaction: HTRF assay (AID 743207).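 Note: 0% = DMSO with GCK present and -100% = DMSO wells lacking GCK.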 In short, it runs like this: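 Steps: dispense GCK–GKRP complex (5 nM each, GST- and FLAG-tagged) with 2 uM S6P; pin in compounds; add XL665/Eu-cryptate-labelled antibodies; incubate 60 min at room temperature; read time-resolved FRET at 665 and 615 nm.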
Sequence of Hexokinase-4 (Homo sapiens) + Glucokinase regulatory protein (Homo sapiens) (P35557 whole entry, looked up): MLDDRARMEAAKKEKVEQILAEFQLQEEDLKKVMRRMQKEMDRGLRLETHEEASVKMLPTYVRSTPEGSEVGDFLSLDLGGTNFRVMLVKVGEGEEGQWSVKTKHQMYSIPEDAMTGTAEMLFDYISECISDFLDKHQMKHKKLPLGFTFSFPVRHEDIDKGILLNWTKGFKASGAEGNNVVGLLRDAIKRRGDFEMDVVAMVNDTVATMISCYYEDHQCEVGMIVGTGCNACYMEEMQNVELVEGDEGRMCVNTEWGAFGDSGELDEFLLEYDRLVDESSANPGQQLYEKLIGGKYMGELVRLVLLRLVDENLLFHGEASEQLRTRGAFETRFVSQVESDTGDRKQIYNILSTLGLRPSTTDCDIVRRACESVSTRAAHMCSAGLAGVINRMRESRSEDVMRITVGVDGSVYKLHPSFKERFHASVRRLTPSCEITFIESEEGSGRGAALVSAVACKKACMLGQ
Sequence of Hexokinase-4 (Homo sapiens) + Glucokinase regulatory protein (Homo sapiens) (Q14397 whole entry, looked up): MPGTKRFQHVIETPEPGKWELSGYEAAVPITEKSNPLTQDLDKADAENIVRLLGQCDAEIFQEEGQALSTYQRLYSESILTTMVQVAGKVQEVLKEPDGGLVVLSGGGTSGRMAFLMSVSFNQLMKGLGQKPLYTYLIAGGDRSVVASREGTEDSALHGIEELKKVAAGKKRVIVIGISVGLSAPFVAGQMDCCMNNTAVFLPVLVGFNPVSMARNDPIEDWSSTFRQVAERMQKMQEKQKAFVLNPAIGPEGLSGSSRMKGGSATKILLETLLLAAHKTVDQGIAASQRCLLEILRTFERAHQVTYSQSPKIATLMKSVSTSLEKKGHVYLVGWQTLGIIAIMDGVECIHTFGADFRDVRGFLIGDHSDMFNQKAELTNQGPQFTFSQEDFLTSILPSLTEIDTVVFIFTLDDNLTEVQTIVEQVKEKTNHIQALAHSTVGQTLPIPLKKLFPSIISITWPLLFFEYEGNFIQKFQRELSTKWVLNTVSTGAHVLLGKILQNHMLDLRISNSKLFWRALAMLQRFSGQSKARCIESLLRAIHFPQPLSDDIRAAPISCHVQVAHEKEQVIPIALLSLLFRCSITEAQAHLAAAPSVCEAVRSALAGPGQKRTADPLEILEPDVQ
A general note: In qHTS, concentration-response curves come from the screen itself.

Test [2] can be described thus: qHTS Assay for Identifying Gametocytocidal Compounds (AID 743244).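 Note: % is set by controls: 0 for no effect and ±100 for the full control effect; actives lower the fluorescent signal which means gametocytes are killed.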 The note with it: P. falciparum 3D7 stage III-V gametocytes, alamarBlue, 72 h; max response: stronger effect = lower value. Summed up:
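In this qHTS viability screen, late-stage 3D7 gametocytes are incubated with compound for 72 h, then with alamarBlue for 24 h; reduced resorufin fluorescence marks killing.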

The nature of test [3]: qHTS profiling of the MIPE4 collection as inhibitors of Plasmodium falciparum (3D7) proliferation (AID 743344; call rule not given here;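 note: scaled between DMSO vehicle wells and 0.29 µM artemisinin as full inhibition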). The following applies: P. falciparum 3D7 in erythrocytes, SYBR Green DNA fluorescence, 72 h; at 28.5 µM (top of the series) unless noted. In short, it runs like this: (§1)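 Erythrocytes infected with P. falciparum (0.3% parasitemia, 2.5% hematocrit) incubated with compounds 72 h at 37 C, 5% CO2. Lysis with saponin/Triton buffer containing SYBR Green I, overnight at room temperature in the dark; DNA fluorescence (485/535 nm) normalised to 0.29 uM artemisinin and DMSO.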

Test [4] can be described thus: qHTS profiling of the MIPE4 collection as inhibitors of Plasmodium falciparum (DD2) proliferation (AID 743345; call rule not given here). The following applies: P. falciparum Dd2 in erythrocytes, SYBR Green DNA, 72 h; at 28.5 µM (top of the series) unless noted. Summed up:
as §1

Test [5] in a line: qHTS profiling of the MIPE4 collection as inhibitors of Plasmodium falciparum (DD2) proliferation (Rep 2) (AID 743346; call rule not given here). The note with it: P. falciparum Dd2 in erythrocytes, SYBR Green DNA, 72 h; at 28.5 µM (top of the series) unless noted. Summed up:
as §1

Test [6] can be described thus: qHTS profiling of the MIPE4 collection as inhibitors of Plasmodium falciparum (HB3) proliferation (AID 743347; call rule not given here;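 note: plate controls were DMSO vehicle wells for no effect and artemisinin wells for full effect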). The following applies: P. falciparum HB3 in erythrocytes, SYBR Green DNA, 72 h; at 28.5 µM (top of the series) unless noted. Summed up:
as §1

The nature of test [7]: High-throughput drug toxicity screening in the BPDCN cell line Gen2.2 (AID 1224824; call rule not given here;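 note: cells exposed to compounds for 48 h before reading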). The following applies: Gen2.2 BPDCN cells; at 45.8 µM (top of the series) unless noted. Summed up:
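Gen2.2, 500 cells/well, phenol red-free RPMI/10% FBS/Pen-Strep; 48 h cpd, 37 °C/5% CO2; CTG lum, 15 min RT. Norm: DMSO = 100%, bortezomib 9.2 uM final = 0%.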

The nature of test [8]: High-throughput drug toxicity screening in the BPDCN cell line Cal-1 (AID 1224825; call rule not given here). The note with it: Cal-1 BPDCN cell viability, qHTS; at 45.8 µM (top of the series) unless noted. Summed up: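 500 Cal-1 cells/well, RPMI + glutamine + 10% FBS (phenol red-free); cpd added by pin tool; 48 h, 37C, 5% CO2; CTG 15 min RT, lumi read. Normalised: DMSO 100%, bortezomib 9.2 uM 0%.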

Test [9] is described as follows: qHTS assay for measurement of the activity of small molecule inhibitors on Zika virus induced Caspase-3 activity in human iPSC derived neural progenitor cells (hNPCs) (AID 1224857). Note: % of control where 0% means no effect; nearly all actives have a fitted effect of over 65% in size. Summed up:
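In medium with heparin 2 ug/ml and cyclopamine 2 uM, hNPCs (350 cells/well) received compound for one hour and then Zika virus at 2 FFU/cell; caspase activity was measured by Caspase-Glo 3/7 luminescence 6 h post-infection.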

A short description of test [10]: qHTS assay for measurement of the activity of small molecule inhibitors on Zika virus induced Caspase-3 activity in human astrocytoma cells (AID 1224859).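 Note: plate controls were ZIKV-infected untreated cells for no effect and uninfected cells for full effect.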 Summed up:
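A cell-based luminescent caspase-3/7 assay used SNB-19 cells infected with ZIKV (2 FFU/cell) for 6 h following 1 h compound pretreatment.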

The nature of test [11]: qHTS Screen of the MIPE 4.0 Collection Against Ewings Sarcoma (RDES) (AID 1259252). Note: nearly all actives have a fitted effect of over 35% in size. Note: potency is the fitted concentration of half-maximal effect. In short, it runs like this:
(§2)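 CellTiter-Glo luminescence after 48 h compound exposure (titration) gave viability; percent activity used DMSO-treated cells as no inhibition and medium-only wells as full inhibition. Cells grown in RPMI/5% FBS, dosed 4 h post-seeding.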

Test [12] can be described thus: qHTS Screen of the MIPE 4.0 Collection Against Ewings Sarcoma (TC71) (AID 1259253).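 Note: 100% = DMSO-treated cells and 0% = medium-only wells without cells; nearly all actives have a fitted effect of over 40% in size.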 Summed up:
as §2

A short description of test [13]: qHTS Screen of the MIPE 4.0 Collection Against Ewings Sarcoma (EW8) (AID 1259255).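 Note: 100% = DMSO-treated cells and 0% = medium-only wells without cells; nearly all actives have a fitted effect of over 35% in size.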 In short, it runs like this: as §2
The nature of test [14]: qHTS profiling for inhibitors of Plasmodium falciparum (3D7) proliferation (AID 743322; call rule not given here;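 note: infected erythrocytes exposed to compound for 72 h before lysis; 100% = DMSO vehicle wells and 0% = 0.29 µM artemisinin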). The note with it: P. falciparum 3D7 proliferation; at 28.7 µM (top of the series) unless noted. Summed up: as §1
The nature of test [15]: qHTS profiling for inhibitors of Plasmodium falciparum (DD2) proliferation (AID 743323; call rule not given here). The following applies: lower = more inhibition; at 28.7 µM (top of the series) unless noted. Summed up:
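Parasite proliferation measured via DNA-dye fluorescence, as uninfected erythrocytes lack DNA. Cultures at 0.3% parasitemia and 2.5% hematocrit incubated 72 h with compound; signal scaled between vehicle and 0.29 uM artemisinin wells.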

Test [16] is described as follows: qHTS profiling for inhibitors of Plasmodium falciparum (HB3) proliferation (AID 743324).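 Note: 100% = DMSO vehicle wells and 0% = artemisinin-treated control wells.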 The note with it: Plasmodium falciparum HB3 blood-stage proliferation; at 28.7 µM (top of the series) unless noted. In short, it runs like this: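 P. falciparum HB3 grown in erythrocytes (0.3% parasitemia, 2.5% hematocrit final) with compound for 72 h at 37 C, 5% CO2. Parasite DNA detected by SYBR Green after saponin/triton lysis overnight; normalized to 0.29 uM artemisinin and DMSO.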

Turning to `N=c1nc(N2CCCCC2)cc(N)n1O`, the result in test [1] was inactive. In [2], the max response was 1.66% (inactive) and 5.64% (inactive). Besides, in [3], the parasite growth, % of DMSO control turned out to be 6.29%. Also, the parasite growth remaining, % of DMSO control (lower = more inhibition) in [4] was 33.6%. The parasite growth, % of control (lower = inhibition) in [5] was found to be 7.66%. Also, the growth, % of control in test [6] was 3.91%. For the same compound, the cell viability, % of control (lower = more cytotoxic) in [7] was 450%. Moreover, the viability (% of control) in [8] amounted to 106%. The Potency entry in test [9], in [10], in test [11], in [12] and in test [13] was “inactive” throughout.
For the compound `CC(C)(C)NCC(O)c1ccc(O)c(CO)c1` (stereo not drawn), in test [2], the max response was 0.0655% (inactive) and 23.1% (inactive). Moreover, in test [7], the cell viability, % of control (lower = more cytotoxic) stood at 76%. For the same compound, the viability (% of control) in [8] came out at 113%. Also, the Potency result in test [9], in test [10], in test [11], in test [12] and in test [13] was “inactive” each time.
For `c1ccc([C@H]2CN3CCSC3=N2)cc1`, in [1], the outcome was inactive. Also, the max response in [2] was 4.37% (inactive). This compound also gave a parasite growth, % of DMSO control in [3] of 92.1%. For the same compound, in test [4], the parasite growth remaining, % of DMSO control (lower = more inhibition) amounted to 98.3%. For the same compound, the parasite growth, % of control (lower = inhibition) in [5] turned out to be 63.1%. Moreover, the cell viability, % of control (lower = more cytotoxic) in test [7] turned out to be 200%. The viability (% of control) in test [8] stood at 116%. In addition, the Potency entry in [9], in test [10], in test [11], in [12] and in [13] was “inactive” throughout.
With `O=c1n(CCCN2CCN(c3cccc(Cl)c3)CC2)nc2ccccn12`, the result in test [1] was inactive. Further, in [2], the max response is 8.61% (inactive) and 11.5% (inactive). In addition, in [3], the parasite growth, % of DMSO control is 60.5%. The parasite growth remaining, % of DMSO control (lower = more inhibition) in test [4] worked out at 82.9%. Further, the parasite growth, % of control (lower = inhibition) in test [5] was found to be 72.8%. The compound also displayed a growth, % of control in [6] of 92.5%. Besides, the cell viability, % of control (lower = more cytotoxic) in test [7] was determined as 165%. Also, the viability (% of control) in test [8] came to 100%. For the same compound, the Potency result in test [9], in [10], in test [11], in test [12] and in test [13] was “inactive” throughout.
Consider `Oc1ccc(C2CNCCc3c2cc(O)c(O)c3Cl)cc1` (stereo not drawn), for which the result in [1] was inactive. Further, the max response in [2] was 2.69% (inactive) and -7.1% (inactive). In test [3], this compound yielded a parasite growth, % of DMSO control of 6.63%. Also, the parasite growth remaining, % of DMSO control (lower = more inhibition) in test [4] is 65.8%. The parasite growth, % of control (lower = inhibition) in [5] stood at 14.2%. Moreover, the growth, % of control in test [6] came out at 7.76%. Besides, in test [7], the cell viability, % of control (lower = more cytotoxic) worked out at 156%. Also, the viability (% of control) in test [8] stood at 66.9%. For the same compound, the Potency entry in test [9], in test [10], in test [11], in [12] and in [13] was “inactive” in each case.
Turning to `Clc1cccc(Cl)c1NC1=NCCN1`, the outcome in test [1] was inactive. For the same compound, the max response in [2] was 7.62% (inactive) and 5.35% (inactive). The same compound yielded a parasite growth, % of DMSO control in [3] of 86.2%. In [4], the parasite growth remaining, % of DMSO control (lower = more inhibition) was determined as 77.5%. In addition, the parasite growth, % of control (lower = inhibition) in test [5] was determined as 56.5%. Further, the growth, % of control in [6] was 70.5%. In addition, in test [7], the cell viability, % of control (lower = more cytotoxic) is 144%. Further, the viability (% of control) in test [8] is 113%. The Potency result in [9], in test [10], in test [11], in [12] and in test [13] was “inactive” throughout.
As to `N[C@@H]1CONC1=O`, in test [1], the outcome was inactive. Further, the max response in test [2] was 2.44% (inactive) and 21.1% (inactive). Moreover, the parasite growth, % of DMSO control in [3] is 398%. For the same compound, in test [4], the parasite growth remaining, % of DMSO control (lower = more inhibition) was determined as 120%. Moreover, the parasite growth, % of control (lower = inhibition) in test [5] is 80.9%. Further, in [7], the cell viability, % of control (lower = more cytotoxic) stood at 150%. Moreover, the viability (% of control) in test [8] amounted to 97.9%. The Potency entry in [9], in test [10], in test [11], in test [12] and in test [13] was “inactive” in each case.
For the compound `CCOc1cc(C=C2C(=O)N(c3ccccc3)N=C2C)cc(Cl)c1OCC(=O)OC`, the max response in test [2] was 28.7% (inactive). In test [14], this compound registered a remaining parasite growth % (stronger effect = lower value) of 88.1%. For the same compound, in [15], the activity, percent of control is 92.3%. Further, the remaining proliferation (% of control), lower = more inhibition in [16] stood at 102%. The compound also registered a parasite growth, % of DMSO control in test [3] of 102%. Besides, the parasite growth remaining, % of DMSO control (lower = more inhibition) in test [4] is 97.3%. The parasite growth, % of control (lower = inhibition) in test [5] was 106%. In test [6], this compound had a growth, % of control of 98.7%. The cell viability, % of control (lower = more cytotoxic) in test [7] came out at 14.1%. The viability (% of control) in test [8] is 61.6%. Also, the Potency entry in [9], in test [10] and in test [12] was “inactive” in each case. In [11], the Potency was 5.26 µM (active).
